Source: PubChem
CYP2C9 act – human CYP2C9 activators, primary screen, biochemical, luminescence. Cytochrome P450 2C9 (Homo sapiens), P11712. activation factor at 5 µM. actives 1.4% (n = 96,000). recombinant CYP2C9, luciferin-H conversion; stronger effect = higher value; factor 1 = untreated enzyme, 0 = blocked;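 active means activation factor of 2 or more for CYP2C9 at a 5 µM dose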
CYP2C19 act – human CYP2C19 activators, primary screen, biochemical, luminescence; activation factor at 5 µM; 96,000 tested, under 10 active; AID 1025, 2008; recombinant CYP2C19, luciferin-H EGE luminescence; stronger effect = higher value; 0 = fully inhibited enzyme, 1 = untreated enzyme;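 active means activation factor of at least 2 at 5 µM in the primary screen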
Cav32 inh – Cav3.2 calcium influx blockers – cell-based, Fluo-4 calcium fluorescence, FDSS, MLSMR library, primary screen | B-score at 10 µM | actives 4% (n = 100,000) | Cav3.2-expressing cells; stronger effect = lower value | Voltage-dependent T-type calcium channel subunit alpha-1H (Homo sapiens), O95180;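 active means single-dose well whose peak fluorescence ratio is a statistical outlier from its plate by either plate-standardised score or position-corrected B-score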
Target sequence (O95180 whole entry, looked up): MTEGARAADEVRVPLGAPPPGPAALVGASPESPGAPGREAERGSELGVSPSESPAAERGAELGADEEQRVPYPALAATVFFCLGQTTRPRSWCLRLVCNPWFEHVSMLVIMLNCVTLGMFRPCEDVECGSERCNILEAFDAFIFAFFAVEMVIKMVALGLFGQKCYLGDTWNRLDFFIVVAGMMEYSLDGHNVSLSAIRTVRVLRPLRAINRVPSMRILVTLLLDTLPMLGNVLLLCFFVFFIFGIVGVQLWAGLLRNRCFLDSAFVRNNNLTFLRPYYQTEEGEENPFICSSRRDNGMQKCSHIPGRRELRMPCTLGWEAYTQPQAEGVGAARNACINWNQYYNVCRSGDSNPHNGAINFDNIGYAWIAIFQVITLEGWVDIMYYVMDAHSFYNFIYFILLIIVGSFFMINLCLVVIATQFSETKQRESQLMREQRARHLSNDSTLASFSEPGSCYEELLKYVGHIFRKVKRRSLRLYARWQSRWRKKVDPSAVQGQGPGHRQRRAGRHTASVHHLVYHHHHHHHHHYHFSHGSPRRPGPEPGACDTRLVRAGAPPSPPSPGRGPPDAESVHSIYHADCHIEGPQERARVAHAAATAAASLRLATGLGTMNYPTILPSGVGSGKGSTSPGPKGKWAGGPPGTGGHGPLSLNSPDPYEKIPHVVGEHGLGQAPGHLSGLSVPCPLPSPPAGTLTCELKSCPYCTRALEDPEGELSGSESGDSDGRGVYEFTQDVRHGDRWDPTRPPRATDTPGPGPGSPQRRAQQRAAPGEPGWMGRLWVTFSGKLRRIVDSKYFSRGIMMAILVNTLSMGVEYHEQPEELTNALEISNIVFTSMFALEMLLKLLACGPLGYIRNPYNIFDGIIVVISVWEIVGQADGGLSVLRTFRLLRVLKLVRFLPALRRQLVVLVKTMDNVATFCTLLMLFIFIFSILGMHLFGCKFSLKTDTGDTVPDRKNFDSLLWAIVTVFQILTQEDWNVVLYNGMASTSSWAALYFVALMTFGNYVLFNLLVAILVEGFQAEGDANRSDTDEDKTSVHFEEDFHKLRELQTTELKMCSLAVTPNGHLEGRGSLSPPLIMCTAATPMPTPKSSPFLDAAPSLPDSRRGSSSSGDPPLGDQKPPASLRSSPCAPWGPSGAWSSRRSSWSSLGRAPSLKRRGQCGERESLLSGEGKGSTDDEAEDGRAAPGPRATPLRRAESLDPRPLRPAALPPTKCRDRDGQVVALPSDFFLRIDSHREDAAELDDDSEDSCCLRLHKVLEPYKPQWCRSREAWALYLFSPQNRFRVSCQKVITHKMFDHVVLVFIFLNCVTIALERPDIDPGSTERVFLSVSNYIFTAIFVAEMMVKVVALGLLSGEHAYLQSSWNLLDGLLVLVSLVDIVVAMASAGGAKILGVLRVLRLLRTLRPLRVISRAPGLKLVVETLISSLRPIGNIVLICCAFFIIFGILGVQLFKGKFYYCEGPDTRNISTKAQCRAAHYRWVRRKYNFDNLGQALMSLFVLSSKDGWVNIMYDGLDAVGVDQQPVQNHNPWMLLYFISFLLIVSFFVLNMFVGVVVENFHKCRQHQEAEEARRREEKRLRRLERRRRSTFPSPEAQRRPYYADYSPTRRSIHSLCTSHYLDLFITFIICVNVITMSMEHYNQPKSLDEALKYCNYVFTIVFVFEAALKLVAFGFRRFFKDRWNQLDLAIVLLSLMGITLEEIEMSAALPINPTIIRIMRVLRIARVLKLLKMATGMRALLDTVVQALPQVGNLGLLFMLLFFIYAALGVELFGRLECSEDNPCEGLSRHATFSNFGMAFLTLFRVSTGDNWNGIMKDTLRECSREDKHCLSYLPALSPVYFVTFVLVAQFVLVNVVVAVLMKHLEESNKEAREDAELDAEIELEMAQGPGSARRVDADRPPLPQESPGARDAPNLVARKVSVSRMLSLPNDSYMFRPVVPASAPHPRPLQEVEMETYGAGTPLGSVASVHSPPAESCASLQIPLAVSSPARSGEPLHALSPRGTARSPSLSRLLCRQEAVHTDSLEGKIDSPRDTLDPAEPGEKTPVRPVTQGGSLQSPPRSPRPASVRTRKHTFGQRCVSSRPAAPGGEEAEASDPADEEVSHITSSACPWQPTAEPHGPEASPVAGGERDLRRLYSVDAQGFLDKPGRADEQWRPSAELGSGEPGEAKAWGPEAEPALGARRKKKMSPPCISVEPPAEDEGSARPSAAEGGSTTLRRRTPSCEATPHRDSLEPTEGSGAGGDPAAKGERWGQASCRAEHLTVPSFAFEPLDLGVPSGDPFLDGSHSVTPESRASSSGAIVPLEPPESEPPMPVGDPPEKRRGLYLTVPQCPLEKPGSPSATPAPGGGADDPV
CYP2C9 inhib – blockers of cytochrome P450 2C9 activity – biochemical, luminescence, ADME assay, primary screen | P11712 | CYP2C9 Supersomes, luciferin-H conversion | inhibition, % at 5 µM | actives 20% (n = 96,000) | AID 777, 2007;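 active means blocking of liver enzyme CYP2C9 beyond about 50% at 5 µM, limit read from the data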
CYP2C19 inhib – blockers of cytochrome P450 2C19 activity – biochemical, luminescence, ADME assay, primary screen. P33261. inhibition, % at 5 µM. actives 21% (n = 96,000). CYP2C19 Supersomes, luciferin-H EGE luminescence, 30 min;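 active means CYP2C19 inhibition above a set limit at 5 µM in the primary screen, cut at about 50% in these data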
Of the large screens only hits and unclear results are named; the others gave an inactive call. Compounds with a hit are over-represented: about 27% of the library has one in this group of screens.

Cc1ccc2cc(CCNC(=O)C(C)C)c(=O)[nH]c2c1C	none
O=C(C1CCN(c2nnc(-n3cccc3)s2)CC1)N1CCN(Cc2ccc3c(c2)OCO3)CC1	none
CC(=O)OCc1c(C(F)(F)F)nn(C)c1Oc1ccccc1	CYP2C19 inhib 92
COCCn1ccc(O)c(Cc2ccc(Cl)cc2)c1=O	none
Cc1nn(C)c(Oc2cccc(Cl)c2)c1C(=O)O	none
CC(=O)c1c(N2CCC(C(N)=O)CC2)nc(=S)n(-c2ccccc2)c1C	none
COC(=O)c1ccccc1NC(=O)CSc1nnc(-c2ccc(C)cc2)o1	none (no result: CYP2C9 act, CYP2C19 act, CYP2C9 inhib, CYP2C19 inhib)
COc1ccc(CN2CCN(C(=O)c3cccs3)CC2)cc1	CYP2C19 inhib 58
COC(=O)c1cccc(NC(=O)Cc2coc3cc(OC)ccc23)c1	none (no result: CYP2C9 act, CYP2C19 act, CYP2C9 inhib, CYP2C19 inhib)
Cc1ccc(C(=O)N/C(=C\c2cccs2)C(=O)NCCCn2ccnc2)cc1C	CYP2C9 inhib 54
O=C(Cc1ccc(-n2cccc2)cc1)NCc1cccs1	none
COc1ccc(-c2nc(C#N)c(NC(C)c3ccccc3)o2)cc1OC (stereo not drawn)	CYP2C9 inhib 53 (no result: Cav32 inh)
N#Cc1c(N)n(CCNC(=O)c2cccs2)c2nc3ccccc3nc12	CYP2C19 inhib 87.4
COc1ccc(-n2c(=S)[nH]c3cc(C(=O)NCCCN4CCCC4=O)ccc3c2=O)cc1	none
COc1ccc(O)c(/C=N/Nc2nc(Nc3ccccc3)nc(-n3nc(C)cc3C)n2)c1	Cav32 inh -4.4
CCC(Sc1nc2ccccc2c(=O)n1CCN1CCOCC1)C(=O)NCc1cccnc1 (stereo not drawn)	CYP2C9 inhib 78
O=C(OCc1nnc(-c2ccc(Cl)cc2)o1)c1ccncc1	CYP2C9 inhib 67, CYP2C19 inhib 65
CCOC(=O)c1cc2cc3ccccc3cc2[nH]1	none (no result: CYP2C9 act, CYP2C19 act, CYP2C9 inhib, CYP2C19 inhib)
CCN(CC)C(=O)Cn1nc(C)c2ccccc2c1=O	none
COC(=O)c1cc(OC)c(OC)cc1NC(=O)c1ccc(OC)c(OC)c1	none
CCN(CCCNc1ncnc2nc[nH]c12)c1cccc(C)c1	CYP2C9 inhib 78.0, CYP2C19 inhib 83.0 (no result: Cav32 inh)
Cc1ccc(S(=O)(=O)N2CCN(C(=O)CN3CCOCC3)C2c2ccccc2)cc1 (stereo not drawn)	none
COc1ccccc1CN1C(=O)CN(C2CCCCCC2)C(=O)C1c1ccc(F)cc1 (stereo not drawn)	CYP2C19 inhib 57.4
CCCOc1ccccc1NC(=O)/C=C/C(N)=O	none
CCOC(=O)N1CCC(NC(=O)Cn2nc(Cc3ccncc3)c3ccccc3c2=O)CC1	CYP2C9 inhib 77.3, CYP2C19 inhib 55.0
CN(C)c1ccnc(SCc2ccccc2Cl)c1C#N	CYP2C19 inhib 70.1
CC1(C)CCCN(C(=O)c2coc(=O)c(Br)c2)C1	none
COc1ccc(NC(=O)CCCn2c(=S)[nH]c3ccccc3c2=O)cc1	CYP2C9 inhib 59
Cc1ccc(/C=c2\s/c(=C(/C#N)C(=O)N3CCCC3)n(Cc3ccco3)c2=O)s1	none
CCOC(=O)c1cc2c(s1)-c1ccccc1CC2	none
CCOC(=O)N1CCC(N2C(=O)c3ccccc3C2Nc2cccnc2)CC1 (stereo not drawn)	none
COc1ccc(N(CC(O)Cn2nnc3ccccc32)S(=O)(=O)c2ccc(C)cc2)cc1 (stereo not drawn)	CYP2C9 inhib 69, CYP2C19 inhib 86
O=C(CSc1cccs1)Nc1ccc2ccccc2c1	Cav32 inh -5.29, CYP2C9 inhib 63.8, CYP2C19 inhib 59.6
CCOC(=O)NC(=O)COC(=O)Cc1cc(OC)c(OC)c(OC)c1	none
O=S(=O)(N1CCCCC1)N1CCCN(S(=O)(=O)N2CCCCC2)CC1	CYP2C9 inhib 50
COc1cccc(-c2noc(-c3cccnc3)n2)c1	none
CC(Oc1ccc(Cl)cc1Cl)C(=O)N/N=C1\CCCc2ccccc21 (stereo not drawn)	CYP2C9 inhib 60
CCC(=O)NC(=S)N1CCN(c2ccc([N+](=O)[O-])cc2Cl)CC1	CYP2C19 inhib 68
O=C(NCC(c1cccnc1)N1CCN(c2ccccc2)CC1)c1ccc2c(c1)OCO2 (stereo not drawn)	CYP2C9 inhib 76, CYP2C19 inhib 59
O=S(=O)(c1ccc(S(=O)(=O)N2CCCN(Cc3ccccc3)C2)cc1)N1CCCCCC1	CYP2C9 inhib 73.6, CYP2C19 inhib 71.5
O=C(OCn1ncc(Br)c(Br)c1=O)c1c(F)cccc1F	CYP2C19 inhib 83.3
CC(C)(C)CC(C)(C)NCC(O)COc1c(F)cc(Br)cc1F (stereo not drawn)	Cav32 inh -5.66
COc1cc(Cl)cc(NC(=O)CCN2CCN(C)CC2)c1	none
Cc1cccc(C)c1NC(=S)N/N=C/c1ccc(OCCC(C)C)cc1	CYP2C9 inhib 61.7
Cc1cc(Cl)ccc1OCC(=O)NCCOc1nc(N2CCOCC2)nc(N2CCOCC2)n1	none
NCCc1nnc(SCc2ccccc2F)o1	none
Cc1ccc(-n2nnnc2SCC(=O)Nc2ccc3c(c2)OCCO3)cc1C	none (no result: CYP2C9 act, CYP2C19 act, CYP2C9 inhib, CYP2C19 inhib)
CCOC(=O)c1nn(-c2ccccc2)c(=O)cc1SC(C)C	none
O=C(CS(=O)(=O)Cc1ccccc1)NCc1ccc2c(c1)OCO2	none
c1ccc(Cc2nnc3sc(-c4ccco4)nn23)cc1	CYP2C19 inhib 90.9
O=C(Cn1cc([N+](=O)[O-])cn1)N1N=C(C(F)F)CC1(O)C(F)F (stereo not drawn)	none (no result: CYP2C9 act, CYP2C19 act, CYP2C9 inhib, CYP2C19 inhib)
Cc1cccc(CC(=O)Nc2cc(=O)n(C)c(=O)n2C)c1	none
Nc1nc(Cl)cc(N2CCC(c3cc(-c4ccc(Cl)cc4)n[nH]3)CC2)n1	none
NC(=O)COC(=O)c1cc(S(=O)(=O)N2CCOCC2)ccc1N1CCCCC1	none
O=C(CCN1CCN(CC(=O)Nc2ccccc2F)CC1)Nc1ccccc1F	CYP2C19 inhib 74.1
C=CCSc1nnc2nc3c(nn12)c1cc(C)ccc1n3CC=C	CYP2C9 inhib 55.7
CCCN1C(=O)/C(=C2\SC(N3CCCCC3)=NC2=O)c2ccccc21	none
CCc1ccccc1N1CSC2=C(C#N)C(c3cc(OC)c(OC)cc3OC)CC(=O)N2C1 (stereo not drawn)	none
CC(C)C(NC(=O)C1CCCCC1)C(=O)NC1=NCCS1 (stereo not drawn)	none
CCOC(=O)CN1C(=O)C(O)(CC(=O)c2cccc(OC)c2)c2ccccc21 (stereo not drawn)	CYP2C19 inhib 62.8
CCCCNc1nc(-c2ccccc2)cc(C(F)(F)F)c1C(N)=O	none (no result: CYP2C9 act, CYP2C19 act, CYP2C9 inhib, CYP2C19 inhib)
Cn1nnnc1SCCNCc1ccc(Cl)cc1	CYP2C19 inhib 84
CCOC(=O)c1ccc(S(=O)(=O)N2CCN(CC3CC=CCC3)CC2)cc1 (stereo not drawn)	none
O=C(CCn1c(=O)[nH]c2ccccc2c1=O)N1CCN(c2ccc(Cl)cc2)CC1	none
O=C(Nc1c(F)cc(F)cc1Br)c1cc(-c2ccc(O)cc2)on1	CYP2C19 inhib 87.3
Cc1cc(C)c2[nH]c(=O)c(CN(CC3CCCO3)C(=O)C3CCCO3)cc2c1 (stereo not drawn)	none
Cc1ccccc1NC(=O)c1ccc(-n2cncn2)nc1	CYP2C9 inhib 84.9, CYP2C19 inhib 98.8 (no result: Cav32 inh)
